The values below come from PubChem BioAssay.

Unmarked numbers belong to inactive results. Calls of active or inactive are those of the source.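 How the source made its calls: active means inhibition above the hit cutoff set in the earlier primary screen (cut at about 27% in these data); inactive means the rest.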

For the experiment, the target named is Protein phosphatase methylesterase 1 (Homo sapiens) (UniProt Q9Y570). Put plainly: PME-1 inhibitor activity retest, confirmation, biochemical, fluorescence polarization, FP-Rh probe, triplicate (AID 2171).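 Further: 0% = enzyme with DMSO and 100% = wells lacking PME-1.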 Particulars: recombinant PME-1, FP-Rh probe fluorescence polarization; at 5.9 µM; hits give high values. Background: Polarisation of emitted light reports the rotation of a fluorescent probe.
Chain of Protein phosphatase methylesterase 1 (Homo sapiens) (Q9Y570 whole entry, looked up): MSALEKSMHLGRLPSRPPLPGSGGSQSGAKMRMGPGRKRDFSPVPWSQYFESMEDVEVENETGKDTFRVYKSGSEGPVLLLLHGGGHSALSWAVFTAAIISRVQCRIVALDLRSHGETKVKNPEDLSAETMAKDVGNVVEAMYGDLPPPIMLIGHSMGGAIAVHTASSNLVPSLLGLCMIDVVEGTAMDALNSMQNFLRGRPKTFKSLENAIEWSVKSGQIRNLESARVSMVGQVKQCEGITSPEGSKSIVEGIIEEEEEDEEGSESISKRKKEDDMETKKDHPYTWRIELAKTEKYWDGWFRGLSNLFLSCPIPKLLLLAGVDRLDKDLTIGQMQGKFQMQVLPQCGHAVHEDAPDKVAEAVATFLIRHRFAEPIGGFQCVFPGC
The term inhibition denotes the drop in the measured response relative to a control, in per cent. As for `O=C(NNc1c2ccccc2nc2ccccc12)c1cccc(O)c1`, the inhibition is 36% (active).

On to `CN(C)S(=O)(=O)c1ccc(-c2csc(N/N=C/c3ccc(O)cc3)n2)cc1`, for which the inhibition was 25%.

As for `COc1ccc(NC(=S)NNc2ccc(S(=O)(=O)Nc3ccccc3C(=O)O)cc2[N+](=O)[O-])cc1`, the inhibition was 44.9% (active).

In the case of `CCCCCCn1c(=O)[nH]c2nc3cc(N)ccc3nc2c1=O`, the inhibition is 37.6% (active).

With `Oc1c(Br)cc(Br)c(/C=N/n2c(-c3ccccc3)n[nH]c2=S)c1Br`, the inhibition was 45.5% (active).

In the case of `O=C(N/N=C/c1sc(N2CCOCC2)nc1-c1ccccc1)c1ccccc1O`, the inhibition was 51.2% (active).

In the case of `Cc1ccc(OCCn2cc(/C=N/NC(=O)c3ccncc3)c3ccccc32)cc1`, the inhibition was 33.5% (active).

Turning to `CCCN(CC(=O)Nc1ccccc1C)C(=O)COC(=O)CSc1ccc([N+](=O)[O-])cc1`, the inhibition is 17.4%.

As to `C/C(=N/Nc1ccnc2cc(Cl)ccc12)c1ccc(O)cc1`, the inhibition was 10.9%.

As for `CCCCn1c(/C=N/Nc2nc3ccccc3[nH]2)nc2ccccc21`, the inhibition was 61.3% (active).

Take `CCOc1ccc(NC(=S)NNc2ccnc3cc(Cl)ccc23)cc1`: the inhibition was 28.3% (active).

As for `CCn1c(CSc2nnc3ccccn23)nc2cc(C(=O)O)ccc21`, the inhibition was 59% (active).

In the case of `Cc1c(Cl)cccc1Nc1nc(N)nc(CSc2nc3ccccc3s2)n1`, the inhibition is 25.1%.

As for `CCOc1ccc(NC(=S)Nc2ccc3nsnc3c2)cc1`, the inhibition was 24.1%.

Turning to `Brc1ccc(/C=N/Nc2nc3ccccc3o2)cc1`, the inhibition was 22.2%.

With `O=C(NCCC1=CCCCC1)C1CCN(S(=O)(=O)c2cccs2)CC1`, the inhibition was 25.6%.

For the compound `Oc1cccc(Nc2nc(O)c(/C=C3\C=Nc4ccccc43)s2)c1`, the inhibition is -7.79%.

As for `O=c1cc(N2CCCCC2)c(-c2ccccc2)nn1Cc1c(Cl)cccc1Cl`, the inhibition was 25.3%.

For the compound `O=c1[nH]c(C2CCN(S(=O)(=O)c3ccc(C(F)(F)F)cc3)CC2)nc2c1nnn2Cc1ccc(F)cc1`, the inhibition is 79.1% (active).

In the case of `COc1ccc(OCCn2cc(/C=N/NC(=O)c3ccncc3)c3ccccc32)cc1`, the inhibition was -21.9%.

Regarding `N#C/C(=C/c1ccc(O)c(O)c1)c1nc2ccccc2[nH]1`, the inhibition is -30.6%.

For the compound `CC1=NN(c2ccc(C)c(C)c2)C(=O)C1C(c1cccc(O)c1)C1C(=O)N(c2ccc(C)c(C)c2)N=C1C` (stereo not given), the inhibition was 15.3%.

As to `COc1ccc(Nc2ncnc3sc(-c4ccccc4)cc23)cc1OC`, the inhibition is 6.82%.

As for `CC1=CC(C)(C)N2C(=O)C(=Nc3ccc(O)cc3)c3cccc1c32`, the inhibition is 4.13%.

On to `O=C(CN1CCN(S(=O)(=O)c2ccc(Br)cc2)CC1)N/N=C/c1cc([N+](=O)[O-])ccc1Cl`, for which the inhibition is 21%.

For the compound `CC(Sc1nnc(NC2CCCCC2)s1)C(=O)Nc1ccc2c(c1)C(=O)c1ccccc1C2=O` (stereo not given), the inhibition was -4.4%.

For `CCOc1cccc(/C=C/c2ccc3cccc(O)c3n2)c1O`, the inhibition is 26.6% (active).

For the compound `CCOc1cc(N(CC)CC)ccc1/C=C(/C#N)c1nc2ccccc2[nH]1`, the inhibition was 8.91%.

Regarding `COc1cc(/C=N/Nc2nc3ccccc3s2)cc([N+](=O)[O-])c1O`, the inhibition was 72.5% (active).

Turning to `CC(C)=CCc1cc(-c2oc3cc(O)cc(O)c3c(=O)c2O)ccc1O`, the inhibition is 36.8% (active).

With `O=C(NNc1c2ccccc2nc2ccccc12)c1ccc(O)cc1O`, the inhibition is 65.2% (active).

On to `Cc1cccc2cc(C#N)c(SCC#N)nc12`, for which the inhibition is 3.95%.

In the case of `Cc1nc2ccccc2nc1N/N=C/c1ccc(O)cc1O`, the inhibition was 36.4% (active).

Turning to `CC(=O)Nc1ccc(Nc2c3c4c(cccc4n(C)c2=O)C(=O)c2ccccc2-3)cc1`, the inhibition was 31.5% (active).

`COC(=O)N1C(=O)[C@](c2ccccc2)(C2CCCCC2)N1C(=O)OC`: the inhibition was 76.6% (active).

In the case of `CCNc1cc(O)ccc1C`, the inhibition is 2.02%.

On to `O=c1[nH]n2c(=O)c3c([nH]c2c1N=Nc1cccc(C(F)(F)F)c1)CCCC3`, for which the inhibition was 60.6% (active).

With `Nc1ccc(Br)c2c1C(=O)c1ccccc1C2=O`, the inhibition was 21%.

Regarding `Cc1ccc(O)c(N=CC2=C(O)c3ccccc3C2=O)c1`, the inhibition was 27.3% (active).

Take `CSC[C@@H]1NC(=S)N(c2ccc(C)cc2)C1=O`: the inhibition was 38% (active).
